Laboratory results reported in PubChem BioAssay AID1209 (Sanford-Burnham Center for Chemical Genomics, 2008).
The whole screen tested about 190,000 compounds, of which about 810 (0.43%) were called active. The sample holds actives, similar compounds and a random draw of the others, so the mix is not that of the screen. Rule as the data show it: active = inhibition above about 50%; inactive = the rest.

Biological target: Mannose-6-phosphate isomerase (Homo sapiens) (UniProt P34949)
Experiment: MPI enzyme activity inhibition – biochemical, fluorescence intensity, coupled assay, primary screen (AID 1209);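 also: plate controls were DMSO vehicle for no effect and wells lacking substrate for full effect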
Settings: purified PMI enzyme, at 20 µM, stronger effect = higher value

Mannose-6-phosphate isomerase (Homo sapiens), sequence (P34949 whole entry, looked up): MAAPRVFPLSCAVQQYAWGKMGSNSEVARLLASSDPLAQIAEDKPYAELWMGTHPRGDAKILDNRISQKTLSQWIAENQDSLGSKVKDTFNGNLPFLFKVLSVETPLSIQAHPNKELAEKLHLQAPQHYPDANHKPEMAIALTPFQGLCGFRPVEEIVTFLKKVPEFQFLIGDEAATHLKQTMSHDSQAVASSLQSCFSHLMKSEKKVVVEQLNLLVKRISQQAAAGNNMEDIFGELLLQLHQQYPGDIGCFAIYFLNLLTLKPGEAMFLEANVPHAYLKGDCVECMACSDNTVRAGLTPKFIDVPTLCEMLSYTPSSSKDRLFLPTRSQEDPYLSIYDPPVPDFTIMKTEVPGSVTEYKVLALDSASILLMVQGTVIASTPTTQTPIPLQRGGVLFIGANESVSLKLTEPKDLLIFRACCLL

Compound	inhibition
Cc1nn(-c2cc(N3CCCCC3)ccc2N)c(=O)c2ccccc12	25.5% (inactive)
COC(=O)c1c(NC(=O)/C=C/c2ccco2)sc2c1CCC2	-2.8% (inactive)
CC[n+]1c(C)sc2cc(C)ccc21	77% (active)
Nc1ccc(SCC(=O)Nc2cccc([N+](=O)[O-])c2)cc1	-7.1% (inactive)
CCS(=O)(=O)c1ccc2oc(Nc3ccc(C(C)C)cc3)nc2c1	63.4% (active)
Oc1ccccc1C(=S)N1CCN(c2cccc(Cl)c2)CC1	22.1% (inactive)
O=c1[nH]c2ccc(N=Cc3c(O)ccc4cc(Br)ccc34)cc2[nH]1	64.6% (active)
CC(=O)N1c2ccccc2C2(O)N=C(C)SC12 (configuration not stated)	60.3% (active)
CCCCCCSc1nnc(-c2cnn(-c3ccccc3)c2-n2cccc2)n1C	16.4% (inactive)
O=C(/C=C/Sc1ncn[nH]1)c1ccc(Cl)cc1	50.3% (active)
CCC(OC(=O)c1cccs1)C(=O)NC1CCCCC1 (configuration not stated)	3.4% (inactive)
O=C(COC(=O)C(Cc1ccccc1)NC(=O)c1ccccc1)c1ccccc1 (configuration not stated)	6.8% (inactive)
COCCN=C1Sc2nc3c(C)cccc3cc2CN1Cc1ccco1	51% (active)
CN=c1scc(C)n1/N=C/c1ccc(O)cc1O	-4% (inactive)
Nc1ccc2c(c1)OC1(CCCC1)O2	6.1% (inactive)
CCOC(=O)c1c(C)oc2c1c(C(c1cccnc1)N1CCOCC1)c(O)c1ccccc12 (configuration not stated)	22.6% (inactive)
CC(=O)Nc1ccccc1C(=O)C(=O)Nc1ccc(C)c(F)c1	19.9% (inactive)
CO[C@H]1C=CO[C@@]2(C)Oc3c(C)c(O)c4c(O)c(c(C=NN5CCN(C6CCCC6)CC5)c(O)c4c3C2=O)NC(=O)C(C)=CC=C[C@H](C)[C@H](O)[C@@H](C)[C@@H](O)[C@@H](C)[C@H](OC(C)=O)[C@@H]1C	50.8% (active)
Cc1cnn(C(=O)c2oc3ccccc3c2C)c1	-1.3% (inactive)
O=C(Nc1ccc(N2CCCC2)c(Cl)c1)c1ccccc1[N+](=O)[O-]	-3.5% (inactive)
CC(C)OC(=O)c1cccc(C(=O)O)n1	21.8% (inactive)
COc1cc(C(=O)ON=C2C=C(C)C(=O)C(C)=C2)cc(OC)c1OC	31.7% (inactive)
CCOC(=O)c1c(C)oc2c1c(C=NCCC(=O)O)c(O)c1ccccc12	77.4% (active)
CCN(CC1COc2ccccc2O1)C(=S)Nc1ccccc1 (configuration not stated)	11.9% (inactive)
CCC/C(O)=C1\C(=O)CC(c2ccccc2)CC1=NC(C)C(=O)O (configuration not stated)	-5.7% (inactive)

Compound	inhibition
CCOC(=O)c1ccccc1N/C=C1\CCCCC1=O	-4.9% (inactive)
O=C(NCc1ccccc1)c1cnc(-c2ccccn2)nc1C(F)(F)F	-3.7% (inactive)
Cc1cc(/C=C(\C#N)C(N)=O)c(C)n1-c1ccc(N2CCOCC2)c([N+](=O)[O-])c1	3.6% (inactive)
CCOc1ccc(Cn2nnc(C(=O)Nc3cc(C)cc(C)c3)c2N)cc1	18.5% (inactive)
CC(=O)c1nnn(-c2ccc([N+](=O)[O-])cc2C)c1C	-15.2% (inactive)
COc1ccc(N(C)C(=O)Nc2ccc3nsnc3c2)cc1	58.7% (active)
COc1ccccc1-n1c(SCc2cc(=O)oc3cc(O)ccc23)nc2ccccc2c1=O	8.3% (inactive)
Nc1cnc(Br)cc1Br	-8.6% (inactive)
Cc1ccc(-c2nnc3n2N=C(c2ccc(Br)cc2)CS3)cc1	-12.4% (inactive)
O=C(O)CN1C(=O)/C(=C/c2ccc(SCc3ccccc3)o2)SC1=S	85.2% (active)
O=C(NCc1ccc2c(c1)OCO2)c1cc(-c2ccccc2)on1	15.7% (inactive)
COc1ccc2c(C#N)c3ccccn3c2c1	39.7% (inactive)
COc1ccccc1NC(=O)Cn1cnc2c(oc3ccccc32)c1=O	4.7% (inactive)
Cc1cc(/N=C/N(C)C)on1	4.8% (inactive)
O=C(CSc1ncccn1)N1CCN(C(c2ccccc2)c2ccccc2)CC1	20.8% (inactive)
COc1ccccc1NS(=O)(=O)c1cc(NC(=O)C2CC2)ccc1N1CCOCC1	15% (inactive)
O=C1COc2ccc(C(=O)/C=C/c3ccccc3)cc2N1	7.8% (inactive)
COC(=O)c1ccc2c(c1)C(C)(C)C(/C=C/c1ccccc1O)=[N+]2C	39.9% (inactive)
Cc1cccc(NC(=O)c2ccc(NCC3CCCO3)c([N+](=O)[O-])c2)c1 (configuration not stated)	2% (inactive)
Cc1cc(C)n(-c2cc(N3CCN(S(=O)(=O)c4ccc(Br)cc4)CC3)ccc2[N+](=O)[O-])n1	13.5% (inactive)
O=C(O)c1cc(NCc2c(F)cccc2Cl)ccc1N1CCOCC1	4.6% (inactive)
CCOC(=O)Cc1csc(-n2sc3ccccc3c2=O)n1	98.9% (active)
Cc1ccc(Cn2c(C(=O)O)cc3sccc32)cc1	-7.2% (inactive)
CCCn1c(SCC(=O)Nc2cc(S(=O)(=O)N3CCOCC3)ccc2OC)n[nH]c1=O	-2% (inactive)
Cc1nn(C2CCS(=O)(=O)C2)c(Cl)c1/C=C/C(=O)OCC(=O)Nc1ccccc1[N+](=O)[O-] (configuration not stated)	18.2% (inactive)

Compound	inhibition
COc1ccc(C(=O)OCC[N+]2(C)CCCCC2)cc1	4.5% (inactive)
Cc1ccn2c(=O)cc(C)nc2c1	4.8% (inactive)
O=C1CN(CC(=O)Nc2ccc(SC(F)F)cc2)CCN1	2.5% (inactive)
CCOc1ccc(-c2noc(CCC(N)=O)n2)cc1OCC	-7.6% (inactive)
Oc1ccc(-c2csc(Nc3ncccn3)n2)cc1	-4.9% (inactive)
CCOC(=O)c1nn(-c2ccc(C)cc2)c(=O)c2c(N)scc12	39.4% (inactive)
CCN(CC)c1ccc(/C=N/N2CCOCC2)c(O)c1	19.6% (inactive)
Nc1scc2c(C(=O)N/N=C/c3ccc(Cl)cc3)nn(-c3ccccc3)c(=O)c12	69.6% (active)
CC(NC(=O)/C=C/c1ccco1)c1nc2ccccc2n1Cc1c(Cl)cccc1Cl (configuration not stated)	-4.3% (inactive)
O=C(CSc1ncn[nH]1)Nc1ccc(Br)cc1F	6% (inactive)
Cc1ccc(SCCC(=O)NCCSCc2ccco2)cc1	7.9% (inactive)
O=C(CCc1ccc(Oc2cc([N+](=O)[O-])cc([N+](=O)[O-])c2)cc1)N1CCCCCC1	5.7% (inactive)
O=C(NCc1ccccn1)c1ccc(N2CCCC2)c([N+](=O)[O-])c1	-10.4% (inactive)
Cc1ccc(N=c2ssnc2Cl)cc1	75.1% (active)
CC(C)Nc1nc(NC(C)C)nc(N(C)C#N)n1	3.3% (inactive)
C=CCN1C(=O)C(C)(C)Nc2ccccc21	6.9% (inactive)
CC(C)C(=O)Nc1ccccc1C(=O)OCC(=O)c1ccc2c(c1)OCCO2	12.7% (inactive)
O=C(C1=C[C@@H](C2CCCCC2)C[C@@H](OCc2ccc(CO)cc2)O1)N1CCN(Cc2ccc3c(c2)OCO3)CC1	19.6% (inactive)
C/C(=N/NC(=O)c1ccncc1)c1c[nH]c2ccccc12	-0.2% (inactive)
COc1cnn(C(C)(C)C)c(=O)c1Cl	-0.3% (inactive)
Cc1c(N=CC=Nc2c(C)n(C)n(-c3ccccc3)c2=O)c(=O)n(-c2ccccc2)n1C	-0.3% (inactive)
COc1ccc(N(CC(=O)N/N=C/c2ccc(-c3ccc([N+](=O)[O-])cc3)o2)S(=O)(=O)c2ccc(C)cc2)cc1	-2.3% (inactive)
Cc1ccc(NC(=O)c2ccc(Br)o2)cc1S(=O)(=O)N(C)C	-19% (inactive)
CN1CCc2nc(SCC(=O)Nc3ccc(OC(F)(F)F)cc3)c(C#N)c(-c3cccs3)c2C1	15.7% (inactive)
Fc1ccc(C2=Nn3c(Cc4ccccc4)nnc3SC2)cc1	11.2% (inactive)

Compound	inhibition
CCn1c(SCC(=O)N/N=C/c2ccc(O)c(OC)c2)nc2ccccc21	61.7% (active)
O=C(c1cccnc1)N1CCN(c2ccc(Cl)cc2)CC1	-6.6% (inactive)
COc1cccc(CNc2ccc(F)c(Cl)c2)c1OC	-0.3% (inactive)
CCc1ccc(/C=C/c2c[nH]c3ccccc23)[n+](CC)c1	51.8% (active)
COc1ccccc1N1CSC2=C(C#N)C(c3ccc(SC)cc3)CC(=O)N2C1 (configuration not stated)	-29.2% (inactive)
CC(=O)Nc1ccc(C)c([N+](=O)[O-])c1	-6.2% (inactive)
CN1C(=O)SC(Nc2ccc(F)cc2)C1=O (configuration not stated)	3.1% (inactive)
CCN(CCC(=O)Nc1cc(OC)cc(OC)c1)Cc1ccccc1	6.5% (inactive)
COc1cccc(NC(=S)NNC(=O)CCn2cc([N+](=O)[O-])cn2)c1	9.6% (inactive)
Clc1ccc2[nH]c3c(c2c1)CCc1cn[nH]c1-3	12.6% (inactive)
COCCCNC(=S)N1CCN(c2ccc([N+](=O)[O-])cc2)CC1	5% (inactive)
C1=C(c2ccc(-c3ccccc3)cc2)Nc2ncnn2C1c1ccco1 (configuration not stated)	52.3% (active)
CCOC(=O)N1CCN(Cc2cc(Cl)c3cccnc3c2O)CC1	54.9% (active)
NS(=O)(=O)c1ccc(NC(=S)NCc2ccc(Cl)cc2)cc1	58.1% (active)
O=c1[nH]c2c(c3c1CCCC3)CCCC2	16.2% (inactive)
CCCCCN(C(=O)NC(=O)Nc1nncs1)S(C)(=O)=O	-0.4% (inactive)
NS(=O)(=O)c1ccc(CCNC(=O)CSc2ncnc3ccccc23)cc1	7.5% (inactive)
O=C(COC(=O)[C@@H]1CCCN1S(=O)(=O)c1ccccc1F)Nc1ccc(OC(F)F)cc1	9.6% (inactive)
Clc1ccc(CN2CCN(/N=C/c3cccnc3)CC2)cc1	85.6% (active)
CCOc1cc(C2CC(=O)N3CN(C4CCCCC4)CSC3=C2C#N)ccc1O (configuration not stated)	54.5% (active)
Oc1c(Cl)cc(Cl)c2cccnc12	21.3% (inactive)
CCCn1c(=O)c2ccccc2n2c(SCCOc3ccc(C)cc3)nnc12	12.7% (inactive)
